Screen size: about 69,000 compounds; about 8,600 (12%) showed an effect of 50% or more. For the sample, strong results were picked, then their nearest neighbours and some compounds at random.

The test has as its system Plasmodium berghei. The test is described as follows: Screen against P. berghei liver stage (PbLuc), transformed with Luciferase, at 10uM. Conditions: tested at 10 uM. In kind it is functional, HepG2.
Regarding `Cc1ccccc1Cn1nnc2cc3c(cc2c1=O)OCCO3`, the INHIBITION is on record as 37.5%.
The figure for `O=C(CSc1nncs1)N1CCN(Cc2ccc(Cl)s2)CC1` is 2.37%; for `c1cnc2[nH]c(C3CCNCC3)c(CN3CCOCC3)c2c1` it is 6.32%.
The figure for `CCNC(=O)c1ccc(NC2CCOC3(CCCCC3)C2)nn1` (stereo not drawn) is -9.82%; for `CC(C)Cc1noc(-c2ccc(NCc3noc(C(C)C)n3)nc2)n1` it is -26%; for `O=C(c1ccco1)N1CC[C@H]2[C@H]1CC(=O)N2c1cccnc1` it is -5.89%.
The result for `c1c2c(nn1CC1CCOCC1)C(CNC1CCOCC1)OCC2` (stereo not drawn) reads -44.2%.
Regarding `CCN(C1CCN(C(=O)c2cccc(Cl)c2)CC1)S(C)(=O)=O`, the INHIBITION is 50%.
Turning to `c1cnc(N2CC[C@@H](OCC3CC3)[C@@H]2Cc2cccnc2)nc1`, the INHIBITION stood at 64.3%.
For the compound `CC(CC(=O)c1ccccc1)NC(=O)c1ccon1` (stereo not drawn), the INHIBITION turned out to be 28.2%.
The result for `COCC1CN(C(=O)c2cccc(C)n2)Cc2nccn2C1` (stereo not drawn) reads 24%; that for `Cc1ccc(NC2CCN(C(=O)CCNc3ncccn3)CC2)nn1`, -24.2%; that for `CCCc1n[nH]c(C2CN(C(=O)c3cccnc3N(C)C)CCO2)n1` (stereo not drawn), 16.9%.
The figure for `CCN(CC)C(=O)CN(C)C1CCc2ccccc21` (stereo not drawn) is 53.5%; for `CN(CCc1ccccc1)Cc1c(C2CC2)[nH]c2ncccc12` it is 14.185%.
The result for `CC(C)CC(=O)N1CC(=O)c2sc(Nc3ccc(C#N)cc3)nc2C1` reads 79.7%; that for `Cc1noc([C@]23COC[C@H]2CN(C(=O)N2CCCC2)C3)n1`, 15.8%; that for `O=C(CCNC(=O)c1ccoc1)Nc1cccc(F)c1`, -4.82%.
Turning to `CN(Cc1nnc2n1CCC2)C(=O)c1ccc2c(c1)OCCCO2`, the INHIBITION is 26.4%.
The result for `CN(C)C1COC2(CCN(Cc3ccncc3)CC2)C1` (stereo not drawn) reads 29.9%.
As for `CCC(C)NC(=O)CCn1ccc(C)n1` (stereo not drawn), the INHIBITION is -5.77%.
Turning to `CC(Cn1ccnc1)NC(=O)Nc1ccccn1` (stereo not drawn), the INHIBITION is recorded as 29.95%.
Turning to `COCCC(=O)Nc1ccnc(Oc2ccccc2)c1`, the INHIBITION was found to be -30%.
The result for `CSc1ccc(C(CNC(=O)C2CC2)N2CCc3sccc3C2)cc1` (stereo not drawn) reads 19.7%; that for `CCC[C@H]1CN(C(=O)c2cc(-c3cccs3)n(C)n2)C[C@@H]1N`, 29.7%.
Consider `CN(C)c1nc2n(c(=O)n1)CCN2C(=O)Nc1cccc(Cl)c1`, for which the INHIBITION is listed as 78.1%.
The result for `CCn1ccnc1CN1CCCN(C(=O)c2scnc2C)CC1` reads 13.64%; that for `Cc1nn(C)c(C)c1CCC(=O)NCC1(C(N)=O)CCOCC1`, 26.4%; that for `Cc1n[nH]c(C2CN(C(=O)c3cc(Cl)c[nH]3)CCO2)n1` (stereo not drawn), 31.6%.
The figure for `CCOc1ccc(S(=O)(=O)C(C)C(=O)Nc2cc(C)no2)cc1` (stereo not drawn) is -11.9%; for `COc1ccc(OCCN(C)S(=O)(=O)c2cnn(C)c2)cc1` it is 11.5%; for `CCCN1CCN(C(=O)c2cccc(C)n2)[C@H]2CS(=O)(=O)C[C@H]21` it is 21.2%.
`O=C(NCCNc1ccc(C(F)(F)F)cn1)c1ccoc1`: the INHIBITION is recorded as 22.8%.
The figure for `Cc1nc(CCNC(=O)NC2CCCN(c3ncccn3)C2)cs1` (stereo not drawn) is 8.03%.
The result for `COc1ccc(CN2CCC3(CC2)CC(c2cccnc2)CO3)cc1` (stereo not drawn) reads 15.4%.
The result for `CC(=O)N1CCC(c2cccc(NC3CCOCC3)n2)CC1` reads 11.8%.
In the case of `Cc1occc1C(=O)N1C[C@H]2CCCC(OCc3cccnc3)[C@H]2C1` (stereo partly drawn), the INHIBITION is 30.3%.
The result for `CC(C)(C)c1cnc(CN(Cc2cccnc2)CC2CCCO2)o1` (stereo not drawn) reads 75.4%.
The figure for `N#Cc1cccc(N2CC3(CCN(C(=O)C4CC=CC4)C3)CC2=O)c1` (stereo not drawn) is 13.6%; for `CN(Cc1ccc(Cl)s1)C(=O)c1ccccc1OCC(N)=O` it is -93.8%; for `Cc1cc(=O)[nH]c(=O)n1COCCOCc1ccccc1` it is 8.41%.
Regarding `CCCN(Cc1cnn(C)c1)S(=O)(=O)c1ccc(F)c(C#N)c1`, the INHIBITION was -32.4%.
On to `O=C(O)[C@@H]1CN(C(=O)CN2CCCCCC2)C[C@H]1c1ccccc1`, for which the INHIBITION is on record as -6.21%.
The result for `Cc1nc(CN2CCN(C(=O)CCc3cccnc3)CC2)no1` reads 65.2%; that for `O=C(NC1CC1)c1ccn(COc2c(Cl)cccc2Cl)n1`, 43.3%.
Take `Cc1[nH]ncc1CCCNC(=O)Nc1ccc(C#N)cc1`: the INHIBITION is given as -70.3%.
The result for `O=C(c1ccoc1)N1CC[C@@H]2O[C@@H](COCc3ccncc3)CC[C@@H]21` reads 52%; that for `COCCN1CCc2ccc(=O)n(Cc3csc(C)n3)c2CC1`, -15.3%.
The figure for `COc1ccc(C(=O)N2CC(=O)N(C3CCC3)CC(O)C2)c(OC)c1` (stereo not drawn) is 13.9%; for `O=C(NCc1ccncc1)C1=NOC2(CCCNC2)C1` (stereo not drawn) it is -6.21%; for `O=C(Nc1ccc2c(c1)OCCO2)N1CCCC1c1ccco1` (stereo not drawn) it is -0.87%.
`Cc1nnc(NC(=O)C(C)n2ncc(Br)c2C)s1` (stereo not drawn): the INHIBITION stood at 50.2%.
The figure for `Cc1cnn(C2CCCN(C(=O)c3ccc(N(C)C)nn3)C2)c1` (stereo not drawn) is 11.6%; for `CC(NC(=O)N1CCC1)c1ccc(S(C)(=O)=O)cc1` (stereo not drawn) it is 18.4%; for `COCCN(Cc1ccccn1)C(=O)Nc1cccnc1-n1cccn1` it is 9.4%.
The result for `CC1(C)CN(C(=O)c2ncc(F)cc2F)CCC1(O)CN1CCOCC1` (stereo not drawn) reads 76.3%.
The result for `NC(=O)C1CCN(C(=O)NCc2cccnc2OC2CCCC2)C1` (stereo not drawn) reads 11.2%; that for `CS(=O)(=O)N1CC[C@@H]2[C@@H]1CCN2Cc1ccc2c(c1)OCO2`, 7.5%.

The values are drawn from ChEMBL document CHEMBL4513216, “Probing the Open Global Health Chemical Diversity Library for Multistage-Active Starting Points for Next-Generation Antimalarials” (ACS Infect Dis, 2020).
